Experimental data from PubChem BioAssay (NCI).
About 83,000 compounds went through this panel and 20% of them were active in at least one assay; those are over-represented in the sample as a whole.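 Cells were grown in 96-well plates and exposed to the test compound at a single concentration for 48 hours; results are reported as percent growth, with values below 10 considered active.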 Unmarked numbers belong to inactive results. The source made the active and inactive calls.

tested on: NCI-H522 lung; experiment: NCI-60 one-dose screen, 48 h (100 = growth as untreated, 0 = no growth, -100 = all killed); conditions: 10 µM unless noted

How did the growth turn out when `Cc1ccc(C2CC(c3nc(-c4ccc(Cl)cc4)oc3C)=NN2C(=O)c2ccncc2)cc1` (stereo not given) was run?
The growth was 80.8%.

`CSc1nc(C)c([N+](=O)[O-])c(N)n1` was tested. Which growth did it give?
Its growth is 77.2%.

`[2H]C([2H])([2H])Oc1ccc(F)cc1/C=C/C(=O)/C=C(O)/C=C/c1cc(F)ccc1OC([2H])([2H])[2H]` was tested. Which growth did it give?
Its growth is 74.4%.

How did the growth turn out when `COc1ccc(-c2nc3c(N)c(CO)cnc3s2)cc1` was run?
Its growth is 92.1%.

With `O=S(=O)(NCCNc1nccc(-c2c(-c3ccc(F)c(O)c3)nc3sccn23)n1)c1ccc(F)cc1` as the molecule, how does the growth read?
The growth was 28.5%.

Which growth does the source give for `CCOC(=O)c1cnc2c(N=Nc3ccc(OC)cc3)c(N)nn2c1N` here?
The growth was 86.8%.

With `COc1ccc(-c2nn(-c3ccccc3)cc2/C=C/C(=O)NNC(=O)Nc2ccc(C)cc2)cc1` as the molecule, how does the growth read?
The growth was 89.4%.

`Oc1ccc(/C=C/c2ccc(O)cc2)cc1` was tested. Which growth did it give?
The growth was -0.122% (active).

For `O=[N+]([O-])c1ccc(-c2cn3nc(-c4c[nH]c5ccccc45)sc3n2)cc1`, which growth is on record?
Its growth is 80.7%.

For `Oc1c(CN2CCOCC2)cc(COCc2ccccc2)c2cccnc12`, which growth is on record?
Its growth is 4.41% (active).

How did the growth turn out when `CCOC(=O)CC1CSC(Nc2ccccc2)=N1` (stereo not given) was run?
The growth was 94.9%.

For `CCc1n(Cc2ccc3ccccc3n2)cc[n+]1Cc1ccc2ccccc2n1`, which growth is on record?
Its growth is -3.51% (active).

How did the growth turn out when `O=P(O)(O)OCC1OC(n2cnc3c(NCc4ccco4)ncnc32)C(O)C1O` (stereo not given) was run?
Its growth is -32.7% (active).

How did the growth turn out when `COc1ccc(C2=CC(c3cc(OC)c(OC)c(OC)c3)n3ncnc3N2)cc1` (stereo not given) was run?
The growth was -13.3% (active).

`C/C=C(\C)C(=O)N[C@H]1C(O)C[C@]2(C)C3CC[C@@]4(C)C(CC[C@@H]4C(C)N(C)C)C3CCC2C1O` (stereo not given in full) was tested. Which growth did it give?
The growth was 90.6%.

For `COc1cc(-c2nc3sccn3c2-c2ccnc(NCCNS(=O)(=O)c3ccc(Cl)cc3)n2)ccc1F`, which growth is on record?
Its growth is 1.16% (active).

How did the growth turn out when `CCCn1cnc2c(c1=N)C(c1ccc(F)cc1)c1sc3c(F)cccc3c1O2` (stereo not given) was run?
Its growth is 4.15% (active).

For `C#CCNC(=O)[C@]1(C)CCC[C@@]2(C)[C@H]1CC=C1C=C(C(C)C)CC[C@@H]12`, which growth is on record?
Its growth is 96.2%.

With `N[C@H]1CCC[C@@H]1NCCCCN1C(=O)c2cccc3cc([N+](=O)[O-])cc(c23)C1=O` as the molecule, how does the growth read?
The growth was 38.4%.

With `CC1C=CC(OC(=O)C(C)(O)CCC(O)(C(=O)OC2CC(O)C(C(C)C)CC2(C)O)C(C)C)(C(C)C)CC1` (stereo not given) as the molecule, how does the growth read?
Its growth is -76.7% [4.63 µM] (active).

Which growth does the source give for `C=CC(=O)Nc1ccc(Nc2nccc(-c3ccc(N4CCCC4)c(C#N)c3)n2)cc1` here?
Its growth is 12.4%.

How did the growth turn out when `CC(=O)OC(c1ccccc1)C1CCOC1=O` (stereo not given) was run?
Its growth is 78.1%.

Which growth does the source give for `COC(=O)CCC/C=C\C[C@H]1C=CC(=O)/C1=C/C[C@@H](O)C/C=C\CC(F)(F)F` here?
The growth was -56.6% (active).

Which growth does the source give for `N#CC1=C(N)Oc2ccc3ccccc3c2C1c1ccc([N+](=O)[O-])cc1` (stereo not given) here?
Its growth is 73.5%.

With `COc1cc(-c2nc3c(ncc4ccc(=O)n(-c5ccccc5)c43)s2)cc(OC)c1OC` as the molecule, how does the growth read?
Its growth is 64.8%.

`Cc1ccc(-c2csc(N(C(=O)N3CCN(c4cc5c(cc4F)c(=O)c(C(=O)O)cn5C4CC4)CC3)c3ccccc3)n2)cc1` was tested. Which growth did it give?
Its growth is -0.464% (active).

With `O=c1cc(-c2ccccc2)[nH]c2ncc(-c3ccc(F)cc3)n12` as the molecule, how does the growth read?
The growth was 36%.

`COc1cc(-c2nc3cc(Cl)c(Cl)cc3[nH]2)ccc1OCC(=O)N=Nc1c(O)[nH]c2ccc(Cl)cc12` was tested. Which growth did it give?
The growth was 4.94% (active).

Which growth does the source give for `NC(=O)c1c(NC(=O)c2cccs2)sc2c1CCC(=O)C2` here?
Its growth is -0.894% (active).

`O=C(Oc1ccc(CCl)cc1)c1ccccc1` was tested. Which growth did it give?
The growth was -65.7% (active).

How did the growth turn out when `O=C(Cc1ccc(/C=C/C(=O)c2ncc[nH]2)cc1)Nc1cc(C(F)(F)F)cc(C(F)(F)F)c1` was run?
The growth was 96.6%.

How did the growth turn out when `Nc1ncnc2c1N=C(c1ccc3c(c1)OCO3)CC(c1cccc(Nc3ccnc4cc(C(F)(F)F)ccc34)c1)N2` (stereo not given) was run?
The growth was 73.6%.

Which growth does the source give for `COc1cccc(/C=N/NC(=O)c2ccccc2N2CCCC2)c1O` here?
Its growth is -34.1% (active).

`CCNc1ccc(-c2nc3ccccc3n3cccc23)cc1` was tested. Which growth did it give?
The growth was 71.3%.

`CN(C)CCCNC(=O)c1cncnc1Nc1ccc(OCc2cccc(F)c2)c(Cl)c1` was tested. Which growth did it give?
The growth was -60.4% (active).

`O=C(NC1CC(F)C1)c1cc2cccnc2n1-c1ccc(Cl)c(Cl)c1` (stereo not given) was tested. Which growth did it give?
The growth was 88.5%.

For `CN1CCN(c2ccc3nc4c(nc3c2C(F)(F)F)C(=O)c2ncccc2C4=O)CC1`, which growth is on record?
The growth was -67.5% (active).

How did the growth turn out when `Cc1ccc(N2C(=O)CCC2=O)cc1` was run?
The growth was 74.2%.

Which growth does the source give for `CCN1C(=O)N(CC)C2C1NN=c1s/c(=C3\C(=O)N(CCC(C)C)c4ccccc43)c(=O)n12` (stereo not given) here?
The growth was 1.9% (active).

For `CN(Cc1cnc2nc(N)nc(N)c2n1)c1ccc(C(=O)NC(CCC(=O)O)C(=O)O)cc1Br` (stereo not given), which growth is on record?
The growth was 43.8%.

tested on: A549/ATCC NSCLC; experiment: as above; conditions: 10 µM unless noted

`Cc1ccc(C2CC(c3nc(-c4ccc(Cl)cc4)oc3C)=NN2C(=O)c2ccncc2)cc1` (stereo not given) was tested. Which growth did it give?
The growth was 84.4%.

Which growth does the source give for `CSc1nc(C)c([N+](=O)[O-])c(N)n1` here?
The growth was 76.2%.

With `[2H]C([2H])([2H])Oc1ccc(F)cc1/C=C/C(=O)/C=C(O)/C=C/c1cc(F)ccc1OC([2H])([2H])[2H]` as the molecule, how does the growth read?
The growth was 93.7%.

How did the growth turn out when `COc1ccc(-c2nc3c(N)c(CO)cnc3s2)cc1` was run?
Its growth is 91.7%.

How did the growth turn out when `O=S(=O)(NCCNc1nccc(-c2c(-c3ccc(F)c(O)c3)nc3sccn23)n1)c1ccc(F)cc1` was run?
Its growth is 26.9%.

How did the growth turn out when `CCOC(=O)c1cnc2c(N=Nc3ccc(OC)cc3)c(N)nn2c1N` was run?
Its growth is 95%.

How did the growth turn out when `COc1ccc(-c2nn(-c3ccccc3)cc2/C=C/C(=O)NNC(=O)Nc2ccc(C)cc2)cc1` was run?
The growth was 94.8%.

For `Oc1ccc(/C=C/c2ccc(O)cc2)cc1`, which growth is on record?
Its growth is 60.7%.

Which growth does the source give for `O=[N+]([O-])c1ccc(-c2cn3nc(-c4c[nH]c5ccccc45)sc3n2)cc1` here?
Its growth is 86.9%.

With `Oc1c(CN2CCOCC2)cc(COCc2ccccc2)c2cccnc12` as the molecule, how does the growth read?
The growth was 26.5%.

For `CCOC(=O)CC1CSC(Nc2ccccc2)=N1` (stereo not given), which growth is on record?
Its growth is 95.3%.

Which growth does the source give for `CCc1n(Cc2ccc3ccccc3n2)cc[n+]1Cc1ccc2ccccc2n1` here?
Its growth is 57.4%.

With `O=P(O)(O)OCC1OC(n2cnc3c(NCc4ccco4)ncnc32)C(O)C1O` (stereo not given) as the molecule, how does the growth read?
The growth was 7.15% (active).

With `COc1ccc(C2=CC(c3cc(OC)c(OC)c(OC)c3)n3ncnc3N2)cc1` (stereo not given) as the molecule, how does the growth read?
The growth was 14.3%.

`C/C=C(\C)C(=O)N[C@H]1C(O)C[C@]2(C)C3CC[C@@]4(C)C(CC[C@@H]4C(C)N(C)C)C3CCC2C1O` (stereo not given in full) was tested. Which growth did it give?
The growth was 81.6%.

How did the growth turn out when `COc1cc(-c2nc3sccn3c2-c2ccnc(NCCNS(=O)(=O)c3ccc(Cl)cc3)n2)ccc1F` was run?
The growth was 30%.

For `CCCn1cnc2c(c1=N)C(c1ccc(F)cc1)c1sc3c(F)cccc3c1O2` (stereo not given), which growth is on record?
Its growth is 48.1%.

Which growth does the source give for `C#CCNC(=O)[C@]1(C)CCC[C@@]2(C)[C@H]1CC=C1C=C(C(C)C)CC[C@@H]12` here?
The growth was 97.6%.

Which growth does the source give for `N[C@H]1CCC[C@@H]1NCCCCN1C(=O)c2cccc3cc([N+](=O)[O-])cc(c23)C1=O` here?
Its growth is 27.6%.

`CC1C=CC(OC(=O)C(C)(O)CCC(O)(C(=O)OC2CC(O)C(C(C)C)CC2(C)O)C(C)C)(C(C)C)CC1` (stereo not given) was tested. Which growth did it give?
The growth was -78.2% [4.63 µM] (active).

For `C=CC(=O)Nc1ccc(Nc2nccc(-c3ccc(N4CCCC4)c(C#N)c3)n2)cc1`, which growth is on record?
The growth was 14.7%.

Which growth does the source give for `CC(=O)OC(c1ccccc1)C1CCOC1=O` (stereo not given) here?
The growth was 99%.

Which growth does the source give for `COC(=O)CCC/C=C\C[C@H]1C=CC(=O)/C1=C/C[C@@H](O)C/C=C\CC(F)(F)F` here?
Its growth is -3.51% (active).

How did the growth turn out when `N#CC1=C(N)Oc2ccc3ccccc3c2C1c1ccc([N+](=O)[O-])cc1` (stereo not given) was run?
The growth was 93.7%.

With `COc1cc(-c2nc3c(ncc4ccc(=O)n(-c5ccccc5)c43)s2)cc(OC)c1OC` as the molecule, how does the growth read?
Its growth is 86.3%.

`Cc1ccc(-c2csc(N(C(=O)N3CCN(c4cc5c(cc4F)c(=O)c(C(=O)O)cn5C4CC4)CC3)c3ccccc3)n2)cc1` was tested. Which growth did it give?
The growth was 13.7%.

Which growth does the source give for `O=c1cc(-c2ccccc2)[nH]c2ncc(-c3ccc(F)cc3)n12` here?
Its growth is 66.2%.

With `COc1cc(-c2nc3cc(Cl)c(Cl)cc3[nH]2)ccc1OCC(=O)N=Nc1c(O)[nH]c2ccc(Cl)cc12` as the molecule, how does the growth read?
Its growth is 45.8%.

For `NC(=O)c1c(NC(=O)c2cccs2)sc2c1CCC(=O)C2`, which growth is on record?
The growth was 84.8%.

Which growth does the source give for `O=C(Oc1ccc(CCl)cc1)c1ccccc1` here?
The growth was -68.7% (active).

With `O=C(Cc1ccc(/C=C/C(=O)c2ncc[nH]2)cc1)Nc1cc(C(F)(F)F)cc(C(F)(F)F)c1` as the molecule, how does the growth read?
Its growth is 81.1%.

For `Nc1ncnc2c1N=C(c1ccc3c(c1)OCO3)CC(c1cccc(Nc3ccnc4cc(C(F)(F)F)ccc34)c1)N2` (stereo not given), which growth is on record?
The growth was 68.6%.

With `COc1cccc(/C=N/NC(=O)c2ccccc2N2CCCC2)c1O` as the molecule, how does the growth read?
The growth was 70.5%.

Which growth does the source give for `CCNc1ccc(-c2nc3ccccc3n3cccc23)cc1` here?
Its growth is 75.6%.

With `CN(C)CCCNC(=O)c1cncnc1Nc1ccc(OCc2cccc(F)c2)c(Cl)c1` as the molecule, how does the growth read?
The growth was -58% (active).

With `O=C(NC1CC(F)C1)c1cc2cccnc2n1-c1ccc(Cl)c(Cl)c1` (stereo not given) as the molecule, how does the growth read?
Its growth is 96.5%.

For `CN1CCN(c2ccc3nc4c(nc3c2C(F)(F)F)C(=O)c2ncccc2C4=O)CC1`, which growth is on record?
The growth was -36.2% (active).

How did the growth turn out when `Cc1ccc(N2C(=O)CCC2=O)cc1` was run?
The growth was 102%.

`CCN1C(=O)N(CC)C2C1NN=c1s/c(=C3\C(=O)N(CCC(C)C)c4ccccc43)c(=O)n12` (stereo not given) was tested. Which growth did it give?
Its growth is 14.2%.

How did the growth turn out when `CN(Cc1cnc2nc(N)nc(N)c2n1)c1ccc(C(=O)NC(CCC(=O)O)C(=O)O)cc1Br` (stereo not given) was run?
The growth was 26%.
